Data from PubChem BioAssay AID1159580 (chemical genetic matrix, 2015).
Where “and” joins values, the source holds several entries; their conditions need not be identical. Equal entries are not always repeated. About 2,000 (36%) of roughly 5,500 compounds were called active. Inconclusive results (about 18%) are left out. Cut-off read from the data, not from the text of the source: active = normalized growth mostly below about 0.91 (no sharp cut-off); inconclusive = no clear call, values can overlap the other calls; inactive = mostly above about 0.92. The list shows a part of the results.

Assay: chemical genetic growth profiling, strain panel (AID 1159580);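 note: tested at 20 µM; growth read once vehicle control cultures reached saturation at 30 °C; 1 = growth at the plate median or of vehicle wells; lower values mean less growth of the strain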
Conditions: S. cerevisiae deletion strains, growth OD

Measured: normalized growth

C#C[C@]1(OC(C)=O)CCC2C3CCC4=CC(=O)CC[C@@H]4C3CC[C@@]21C (some centres not stated)
inactive: locus YAL013W, strain DEP1, hits give low values 0.97 | locus YAL021C, strain ccr4, hits give low values 0.988 | locus YAL026C, strain drs2, hits give low values 0.984 | locus YAL030W, strain snc1, hits give low values 0.986 | locus YBL061C, strain skt5, hits give low values 0.981 | locus YBR009C, strain hhf1, hits give low values 0.991 | locus YBR021W, strain FUR4, hits give low values 0.98 | locus YBR023C, strain chs3, hits give low values 0.976 | locus YBR171W, strain sec66, hits give low values 0.974 | locus YBR229C, strain ROT2, hits give low values 0.953 | locus YBR231C, strain swc5, hits give low values 1.01 | locus YBR279W, strain paf1, hits give low values 0.977 | locus YCL011C, strain gbp2, hits give low values 0.985 | locus YCL016C, strain dcc1, hits give low values 0.974 | locus YCL029C, strain bik1, hits give low values 0.96 | locus YCL069W, strain vba3, hits give low values 0.973 | locus YCR088W, strain abp1, hits give low values 0.99 | locus YDL005C, strain med2, hits give low values 0.971 | locus YDL035C, strain GPR1, hits give low values 0.972 | locus YDL040C, strain nat1, hits give low values 0.985 | locus YDL074C, strain BRE1, hits give low values 0.965 | locus YDL101C, strain DUN1, hits give low values 0.97 | locus YDL134C, strain PPH21, hits give low values 0.948 | locus YDL185W, strain tfp1, hits give low values 0.976 | locus YDL192W, strain arf1, hits give low values 0.961 | locus YDR001C, strain nth1, hits give low values 0.999 | locus YDR069C, strain doa4, hits give low values 0.969 | locus YDR101C, strain arx1, hits give low values 0.977 | locus YDR137W, strain rgp1, hits give low values 0.982 | locus YDR159W, strain sac3, hits give low values 0.936 | locus YDR162C, strain NBP2, hits give low values 0.961 | locus YDR195W, strain ref2 0.978 | locus YDR297W, strain sur2, hits give low values 0.994 | locus YDR318W, strain mcm21, hits give low values 0.941 | locus YDR334W, strain swr1, hits give low values 1.02 | locus YDR335W, strain msn5, hits give low values 0.978 | locus YDR388W, hits give low values 0.966 | locus YDR392W, strain spt3, hits give low values 0.828 | locus YDR502C, strain sam2, hits give low values 0.949 | locus YEL003W, strain gim4, hits give low values 1.01 | locus YEL037C, strain rad23, hits give low values 1 | locus YEL061C, strain CIN8 (second series), hits give low values 0.991 | locus YEL061C, strain CIN8, hits give low values 0.978 | locus YER015W, strain faa2, hits give low values 0.995 | locus YER016W, strain bim1, hits give low values 0.988 | locus YER110C, hits give low values 0.97 | locus YER111C, strain swi4, hits give low values 0.985 | locus YER155C, strain BEM2 (second series), hits give low values 0.975 | locus YER155C, strain BEM2, hits give low values 0.971 | locus YER167W, strain BCK2, hits give low values 0.974 | locus YFR010W, strain ubp6, hits give low values 1 | locus YGL078C, strain dbp3, hits give low values 0.989 | locus YGL086W, strain mad1, hits give low values 0.957 | locus YGL167C, strain pmr1, hits give low values 0.993 | locus YGL173C, strain kem1, hits give low values 0.989 | locus YGL227W, strain vid30, hits give low values 0.975 | locus YGL240W, strain doc1, hits give low values 1 | locus YGL248W, strain PDE1, hits give low values 0.967 | locus YGL253W, strain hxk2, hits give low values 1.01 | locus YGR135W, strain pre9, hits give low values 0.925 | locus YGR252W, strain gcn5, hits give low values 1.07 | locus YHR013C, strain ard1, hits give low values 0.955 | locus YHR027C, strain rpn1, hits give low values 1.01 | locus YHR030C, strain SLT2, hits give low values 0.975 and 0.933 | locus YHR079C, strain IRE1 (second series), hits give low values 0.969 | locus YHR079C, strain IRE1, hits give low values 0.92 | locus YHR094C, strain hxt1, hits give low values 0.981 | locus YHR129C, strain ARP1, hits give low values 0.974 | locus YHR142W, strain chs7, hits give low values 1 | locus YHR200W, strain rpn10, hits give low values 0.963 | locus YIL066C, strain RNR3, hits give low values 0.965 | locus YIL073C, strain SPO22, hits give low values 0.926 | locus YIL125W, strain kgd1, hits give low values 0.971 | locus YIR030C, strain dcg1, hits give low values 0.961 | locus YJL092W, strain hpr5, hits give low values 1 | locus YJL095W, strain BCK1 (second series), hits give low values 0.984 | locus YJL095W, strain BCK1, hits give low values 0.926 and 0.95 | locus YJL115W, strain asf1, hits give low values 0.982 | locus YJL129C, strain trk1, hits give low values 0.975 | locus YJL134W, strain LCB3, hits give low values 0.973 | locus YJL154C, strain vps35, hits give low values 0.985 | locus YJL164C, strain tpk1, hits give low values 0.99 | locus YJL166W, strain qcr8, hits give low values 0.995 | locus YJL168C, strain set2, hits give low values 0.97 | locus YJL187C, strain SWE1 (second series), hits give low values 0.961 | locus YJR043C, strain POL32, hits give low values 1.03 | locus YJR066W, strain TOR1, hits give low values 0.903
